PubChem BioAssay (Tox21)
Inconclusive results are not listed. The source made the active and inactive calls. The call rests on the fitted dose curve; in most records, active means well fitted curve in the direction sought with a large enough effect in the repeat runs; inconclusive means weak or mixed curves; inactive means no such curve, though single readings can be large; an effect the other way counts as inactive or inconclusive.

Columns and labels:
[1] = qHTS RealTime-Glo MT Cell Viability Assay in HEK293 cells - 0 hour (AID 1224880); further: top concentration of the series differs between compounds; nearly all actives have a fitted effect of over 45% in size
Outline: (§1)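 qHTS format; HEK293 cells with NanoLuc/prosubstrate reagent, 37 C/5% CO2 for 5 h pre-dosing; compounds 23 nL in DMSO; luminescence at each time point reflects viable cells.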

[2] = A CellTox Green Cytotoxicity Assay to monitor cytotoxicity in HEK293 cells - 32 hour (AID 1224881); further: nearly all actives have a fitted effect of over 40% in size
Outline: (§2)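 Each value comes from one timepoint of a single continuous run in which HEK293 cells with CellTox Green were exposed to compound for up to 40 h at 37 C, dye fluorescence rising with cell death.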

[3] = A CellTox Green Cytotoxicity Assay to monitor cytotoxicity in HepG2 cells - 0 hour (AID 1224882); further: nearly all actives have a fitted effect of over 35% in size
Outline: (§3)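 Continuous culture of HepG2 cells with a membrane-impermeant DNA dye; rising fluorescence marks dead cells. Compound exposure lasted up to 40 h at 37 C, with reads every 8 h from 0 h.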

[4] = A CellTox Green Cytotoxicity Assay to monitor cytotoxicity in HepG2 cells - 32 hour (AID 1224883); further: nearly all actives have a fitted effect of over 50% in size
Outline: as §3

[5] = A CellTox Green Cytotoxicity Assay to monitor cytotoxicity in HEK293 cells - 8 hour (AID 1224884); further: nearly all actives have a fitted effect of over 35% in size
Outline: as §2

[6] = qHTS RealTime-Glo MT Cell Viability Assay in HepG2 cells - 16 hour (AID 1224885); further: nearly all actives have a fitted effect of over 50% in size
Outline: (§4)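 qHTS, HepG2, 600 cells/well, RealTime-Glo (NanoLuc + prosubstrate) added with cells; 5 h preincubation; DMSO compound addition; 37 C; luminescence at 0/8/16/24/32/40 h.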

[7] = qHTS RealTime-Glo MT Cell Viability Assay in HEK293 cells - 24 hour (AID 1224886); further: top concentration of the series differs between compounds; nearly all actives have a fitted effect of over 50% in size
Outline: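 Assay medium contained NanoLuc luciferase plus cell-permeant prosubstrate, added with HEK293 cells at 600 cells/well. After 5 h at 37 C/5% CO2 compounds were added; plates stayed at 37 C for 40 h with serial luminescence reads.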

[8] = A CellTox Green Cytotoxicity Assay to monitor cytotoxicity in HEK293 cells - 16 hour (AID 1224888); further: nearly all actives have a fitted effect of over 35% in size
Outline: as §2

[9] = qHTS RealTime-Glo MT Cell Viability Assay in HepG2 cells - 0 hour (AID 1224889); further: nearly all actives have a fitted effect of over 50% in size
Outline: as §4

[10] = qHTS RealTime-Glo MT Cell Viability Assay in HEK293 cells - 8 hour (AID 1224887)
Outline: as §1
On the % scale 0 is the no-effect control and ±100 the full control effect.

CCCC(C)C(=O)O (stereo unspecified)
inactive: outcome [1] | Potency [2] | Potency [3] | Potency [4] | Potency [5] | outcome [6] | Potency [7] | Potency [8] | Potency [9]

COc1cc(C)cc(O)c1
inactive: outcome [1] | Potency [2] | Potency [3] | Potency [4] | Potency [5] | outcome [6] | Potency [7] | Potency [10] | Potency [8] | Potency [9]

CCC(=O)Nc1cccc(N)c1
inactive: outcome [1] | Potency [2] | Potency [3] | Potency [4] | Potency [5] | outcome [6] | Potency [7] | Potency [10] | Potency [8] | Potency [9]

CC(C)[C@H](N)C(=O)OCCOCn1cnc2c(=O)[nH]c(N)nc21
inactive: outcome [1] | Potency [2] | Potency [3] | Potency [4] | Potency [5] | outcome [6] | Potency [7] | Potency [10] | Potency [8] | Potency [9]

CCCCCCCCCCCCCCCCCC(=O)OCCCCCCCCCCCCCC(C)C
inactive: outcome [1] | Potency [2] | Potency [3] | Potency [4] | Potency [5] | outcome [6] | Potency [7] | Potency [8] | Potency [9]

OCC(O)[C@@H](O)[C@H](O)[C@H](O)CO[C@H]1O[C@H](CO)[C@@H](O)[C@H](O)[C@H]1O (stereo partly specified)
inactive: outcome [1] | Potency [2] | Potency [3] | Potency [4] | Potency [5] | outcome [6] | Potency [7] | Potency [10] | Potency [8] | Potency [9]

OCC(CO)(CO)COCC(CO)(CO)CO
inactive: outcome [1] | Potency [2] | Potency [3] | Potency [4] | Potency [5] | outcome [6] | Potency [7] | Potency [8] | Potency [9]

COC(C(=O)O)c1ccccc1 (stereo unspecified)
inactive: outcome [1] | Potency [2] | Potency [3] | Potency [4] | Potency [5] | outcome [6] | Potency [7] | Potency [10] | Potency [8] | Potency [9]

Nc1nc2c(ncn2CCC(CO)CO)c(=O)[nH]1
inactive: outcome [1] | Potency [2] | Potency [3] | Potency [4] | Potency [5] | outcome [6] | Potency [7] | Potency [10] | Potency [8] | Potency [9]

C#CC(O)CCCCC (stereo unspecified)
inactive: outcome [1] | Potency [2] | Potency [3] | Potency [4] | Potency [5] | outcome [6] | Potency [7] | Potency [8]

CCC(=O)c1cccc(Cl)c1
inactive: outcome [1] | Potency [2] | Potency [3] | Potency [4] | Potency [5] | outcome [6] | Potency [7] | Potency [10] | Potency [8] | Potency [9]

CCOC(=O)Nc1ccc2c(c1)N(C(=O)CCN1CCOCC1)c1ccccc1S2
inactive: outcome [1] | Potency [2] | Potency [3] | Potency [4] | Potency [5] | outcome [6] | Potency [7] | Potency [8]

CCCCCCC(CCCCCCCCCCC(=O)OCC(COC(C)=O)OC(C)=O)OC(C)=O (stereo unspecified)
inactive: outcome [1] | Potency [2] | Potency [3] | Potency [4] | Potency [5] | outcome [6] | Potency [7] | Potency [10] | Potency [8] | Potency [9]

O=C(O)c1ccc[n+]([O-])c1
inactive: outcome [1] | Potency [2] | Potency [3] | Potency [4] | Potency [5] | outcome [6] | Potency [7] | Potency [10] | Potency [8] | Potency [9]

Cc1onc(-c2ccccc2)c1-c1ccc(S(N)(=O)=O)cc1
inactive: outcome [1] | Potency [2] | Potency [3] | Potency [4] | Potency [5] | outcome [6] | Potency [8] | Potency [9]

C[N+](C)(C)CC[N+]1(C)Cc2c(Cl)c(Cl)c(Cl)c(Cl)c2C1
inactive: outcome [1] | Potency [2] | Potency [3] | Potency [4] | Potency [5] | outcome [6] | Potency [7] | Potency [10] | Potency [8] | Potency [9]

CCCCC1CCCCC(=O)O1 (stereo unspecified)
inactive: outcome [1] | Potency [2] | Potency [3] | Potency [4] | Potency [5] | outcome [6] | Potency [7] | Potency [10] | Potency [8] | Potency [9]

CCOC(=O)[C@H](CCc1ccccc1)N[C@@H](C)C(=O)N1CCC[C@H]1C(=O)O
inactive: outcome [1] | Potency [2] | Potency [3] | Potency [4] | Potency [5] | outcome [6] | Potency [7] | Potency [8] | Potency [9]

NC(=S)Nc1cccc2ccccc12
inactive: activity change, negative = cytotoxicity [1] 29.3% [at 6.97 µM] | cytotoxicity increase [2] -1.04% [at 6.97 µM] | cytotoxicity [3] 5.93% [at 6.97 µM] | cytotoxicity increase [4] 0.974% [at 6.97 µM] | cytotoxicity increase [5] 15.1% [at 6.97 µM] | activity change, negative = cytotoxic [6] -0.289% [at 6.97 µM] | activity change, negative = cytotoxicity [7] 15.9% [at 6.97 µM] | activity change, negative = cytotoxicity [10] 11.2% [at 6.97 µM] | activity change [8] 0.057% [at 6.97 µM, stronger effect = higher value] | activity change, negative = cytotoxicity [9] 6.18% [at 6.97 µM]

CCN1CCCC(OC(=O)C(c2ccccc2)c2ccccc2)C1 (stereo unspecified)
inactive: outcome [1] | Potency [2] | Potency [3] | Potency [4] | Potency [5] | outcome [6] | Potency [7] | Potency [8] | Potency [9]

CCCC=O
inactive: outcome [1] | Potency [2] | Potency [3] | Potency [4] | Potency [5] | outcome [6] | Potency [7] | Potency [10] | Potency [8] | Potency [9]

NCCN1CCNC1=O
inactive: outcome [1] | Potency [2] | Potency [3] | Potency [4] | Potency [5] | outcome [6] | Potency [7] | Potency [8] | Potency [9]

CCCC(C)CO (stereo unspecified)
inactive: outcome [1] | Potency [2] | Potency [3] | Potency [4] | Potency [5] | outcome [6] | Potency [7] | Potency [8] | Potency [9]

CCCCC=O
inactive: outcome [1] | Potency [2] | Potency [3] | Potency [4] | Potency [5] | outcome [6] | Potency [7] | Potency [10] | Potency [8] | Potency [9]

COc1cccc(OC)c1
inactive: outcome [1] | Potency [2] | Potency [3] | Potency [4] | Potency [5] | outcome [6] | Potency [7] | Potency [8] | Potency [9]

CC(O)CN(CCCN(C)C)CCCN(C)C (stereo unspecified)
inactive: outcome [1] | Potency [2] | Potency [3] | Potency [4] | Potency [5] | outcome [6] | Potency [7] | Potency [8] | Potency [9]

CCCCNc1ccccc1
inactive: outcome [1] | Potency [2] | Potency [3] | Potency [4] | Potency [5] | outcome [6] | Potency [7] | Potency [10] | Potency [8] | Potency [9]

CNC(=O)c1c(I)c(NC(=O)CCCCC(=O)Nc2c(I)c(C(=O)O)c(I)c(C(=O)NC)c2I)c(I)c(C(=O)O)c1I
inactive: outcome [1] | Potency [2] | Potency [3] | Potency [4] | Potency [5] | outcome [6] | Potency [7] | Potency [10] | Potency [8] | Potency [9]

COc1ccc2cc(C=O)ccc2c1
inactive: outcome [1] | Potency [2] | Potency [3] | Potency [4] | Potency [5] | outcome [6] | Potency [7] | Potency [10] | Potency [8] | Potency [9]

CC(C)=CC(=O)O
inactive: outcome [1] | Potency [2] | Potency [3] | Potency [4] | Potency [5] | outcome [6] | Potency [7] | Potency [8] | Potency [9]

CC(C)(C)CC(C)(C)N
inactive: outcome [1] | Potency [2] | Potency [3] | Potency [5] | outcome [6] | Potency [7] | Potency [10] | Potency [8] | Potency [9]

Cc1ccccc1C(=O)O
inactive: outcome [1] | Potency [2] | Potency [3] | Potency [5] | outcome [6] | Potency [7] | Potency [10] | Potency [8] | Potency [9]

C[C@H]1O[C@@H](n2cc(F)c(=O)[nH]c2=O)[C@H](O)[C@@H]1O
inactive: outcome [1] | Potency [2] | Potency [3] | Potency [5] | outcome [6] | Potency [7] | Potency [10] | Potency [8] | Potency [9]

CCC(C(=O)NC(N)=O)c1ccccc1 (stereo unspecified)
inactive: outcome [1] | Potency [2] | Potency [3] | Potency [5] | outcome [6] | Potency [7] | Potency [10] | Potency [8] | Potency [9]

OCCN1C[C@H](O)[C@@H](O)[C@H](O)[C@H]1CO
inactive: outcome [1] | Potency [2] | Potency [3] | Potency [5] | outcome [6] | Potency [7] | Potency [10] | Potency [8]

NC(=O)CCCCC1CCSS1 (stereo unspecified)
inactive: outcome [1] | Potency [2] | Potency [4] | Potency [5] | outcome [6] | Potency [7] | Potency [10] | Potency [8] | Potency [9]

CCCOc1ccccc1-c1nc2n[nH]nc2c(=O)[nH]1
inactive: outcome [1] | Potency [2] | Potency [3] | Potency [5] | outcome [6] | Potency [8] | Potency [9]

Nc1nc(F)nc2c1ncn2[C@@H]1O[C@H](CO)[C@@H](O)[C@@H]1O
inactive: outcome [1] | Potency [2] | Potency [3] | Potency [5] | outcome [6] | Potency [7] | Potency [10] | Potency [8] | Potency [9]

CCCCN(CCO)CCO
inactive: outcome [1] | Potency [2] | Potency [3] | Potency [5] | outcome [6] | Potency [7] | Potency [10] | Potency [8]

CCCC(=O)O[C@]1(C(=O)CCl)[C@@H](C)C[C@H]2[C@@H]3CCC4=CC(=O)C=C[C@]4(C)[C@@]3(F)C(=O)C[C@@]21C
inactive: outcome [1] | Potency [2] | Potency [3] | Potency [5] | outcome [6] | Potency [7] | Potency [10] | Potency [8] | Potency [9]

C#CC(O)C(CC)CCCC (stereo unspecified)
inactive: outcome [1] | Potency [2] | Potency [3] | Potency [4] | outcome [6] | Potency [7] | Potency [10] | Potency [8] | Potency [9]

CCCCCCOC(=O)c1ccccc1O
inactive: outcome [1] | Potency [2] | Potency [3] | outcome [6] | Potency [7] | Potency [10] | Potency [8] | Potency [9]

CCCCCOC(=O)Nc1nc(=O)n([C@@H]2O[C@H](C)[C@@H](O)[C@H]2O)cc1F
inactive: outcome [1] | Potency [2] | Potency [3] | Potency [5] | outcome [6] | Potency [7] | Potency [10] | Potency [8] | Potency [9]

O=C(O)/C=C/c1ccc(Cn2ccnc2)cc1
inactive: outcome [1] | Potency [2] | Potency [3] | Potency [5] | outcome [6] | Potency [7] | Potency [10] | Potency [8] | Potency [9]

C=C(C)C(=O)OCCC(C)OC(=O)C(=C)C (stereo unspecified)
inactive: outcome [1] | Potency [2] | Potency [3] | Potency [5] | outcome [6] | Potency [7] | Potency [10] | Potency [8] | Potency [9]

OC/C=C/c1ccccc1
inactive: outcome [1] | Potency [2] | Potency [3] | Potency [5] | outcome [6] | Potency [7] | Potency [10] | Potency [8] | Potency [9]

CC1(C)SC(C)(C)SC(C)(C)S1
inactive: outcome [1] | Potency [2] | Potency [3] | Potency [5] | outcome [6] | Potency [10] | Potency [8] | Potency [9]
